40 compounds from PubChem BioAssay (NCATS) can be followed below.

Results filed as inconclusive are left out. A number with no mark means an inactive call. The source made the active and inactive calls. Calls come from the whole dose curve; as a rule, active = well fitted cell-killing curve with a large enough effect; inconclusive = small, poorly fitted or top-dose-only effect; inactive = no such curve, though single readings can be large or run the other way. Starred links: 1 amine or outer side, 2 acyl side, 3 side chain; linkers in the order of their positions; H or OH if unused. Positions of bridges follow the written chain, without caps; N, C: chain ends. Non-standard residues stand in square brackets, D forms with d. Residues, ends and D or L forms follow the SMILES beside them. Chains are numbered I, II in the order given. Actinocin(9to1) = Cc1c2oc3c(C)ccc(C(=O)[*:1])c3nc-2c(C(=O)[*:2])c(N)c1=O; NMeV = CN[CH](C(=O)O)C(C)C; Sar = CNCC(=O)O
% is set by controls: 0 for no effect and ±100 for the full control effect; potency is the fitted concentration of half-maximal effect.

This assay can be described thus: qHTS of pediatric cancer cell lines to identify multiple opportunities for drug repurposing: Confirmatory screen for DAOY cells (AID 1347114). Note: nearly all actives have a fitted effect of over 65% in size. As to conditions: DAOY medulloblastoma cells viability, cytotoxicity qHTS; series mostly up to 45.9 µM; activity change, negative = cytotoxic: at the top concentration. The source says: Drug repurposing or repositioning has been offered as a strategy for drug development in oncology programs. This approach has special potential for childhood cancers and other rare or orphan diseases, where the expected return on new drug development has been a disincentive to pharmaceuticals.
In this project we exploit the poly-pharmacology of drugs to discover new indications via phenotypic screening of a panel of 19 well-characterized cell lines derived from solid tumors seen in children and adolescents. The goal is to identify approved drugs with previously unrecognized anticancer properties that has the potential to reveal new mechanisms and biological processes involved in carcinogenesis or drug resistance. We employed a titration-based paradigm (quantitative high-throughput screening or qHTS), where all compounds were tested at multiple concentrations for their effect on cell viability. Concentration-response curves (CRCs) were derived directly from the primary screen, and both potency and efficacy values were used to identify compounds with robust bioactivity profiles. We screened the NIH Chemical Genomics Center (NCGC) Pharmaceutical Collection (NPC) and Mechanism Interrogation Plate (MIPE) small molecule collections of approved and investigational compounds against these cell lines; and measured metabolically active cells after 48 hours of compound treatment as a proxy for cell viability.
Assay Submitter: Nathalia J. Martinez, National Center for Advancing Translational Sciences, National Institutes of Health, Rockville, MD, USA; email: natalia.martinez@nih.gov
[1] Shen, M et al. Quantitative high-throughput phenotypic screening of pediatric cancer cell lines identifies multiple opportunities for drug repurposing. Oncotarget 2017 Dec 19;9(4):4758-4772. PMID 29435139.
The cells were obtained from University of North Carolina (UNC), Pediatric Preclinical Testing Program (PPT), and Coriell Institute (CI).
qHTS cell viability assay:
Cells were assayed in growth media at a density of 500-1,000 cells/well. Five microliters of cells were dispensed into 1,536-well, white, solid-bottom, TC-treated plates (Greiner Bio One) using a multidrop dispenser and incubated at 37 degrees C, 5% CO2, under a humidified atmosphere for 5 hours. Twenty-three nanoliters of compounds and controls (neutral control DMSO or positive control bortezomib at final concentration of 2.3 µM) were subsequently transferred by Kalypsys pintool. For primary screens, the MIPE collection was tested at 11-point dilutions (final concentrations range from 0.78 nM to 46 µM) and the NPC collection at 8-point dilutions (final concentrations range from 0.59 nM to 46 µM). Compounds tested in follow-up screens were assayed at 11-point dilutions. Cells were incubated for 48 hours, followed by addition of 3 uL of CellTiter-Glo (Promega). After a 15 min incubation at room temperature, samples were analyzed for luminescence intensity using a ViewLux High-throughput CCD imager equipped with clear filters.
Background: Quantitative high-throughput screening tests each substance at several concentrations.
`CNC(=O)c1ccc(Nc2cc(Nc3ccccc3S(=O)(=O)C(C)C)c3cc[nH]c3n2)nc1`: the Potency is 5.85 µM (active).

In the case of `COc1cccc2c1C(=O)c1c(O)c3c(c(O)c1C2=O)C[C@@](O)(C(=O)CO)C[C@@H]3O[C@H]1C[C@H](N)[C@@H](O)[C@H](C)O1`, the Potency was 1.47 µM (active).

On to `Cc1cc(Nc2ncc3c(n2)N(C)C(=O)N(c2cc(NC(=O)c4cccc(C(F)(F)F)c4)ccc2C)C3)n(C)n1`, for which the Potency was 14.7 µM (active).

On to `O=C(C=CC#Cc1cccc(NS(=O)(=O)c2ccccc2)c1)NO`, for which the Potency was 7.37 µM (active).

As to `CS[C@H]1SC[C@@H]2C(=O)N(C)[C@H](C(C)C)C(=O)OC[C@H](NC(=O)c3cnc4ccccc4n3)C(=O)N[C@H](C)C(=O)N(C)[C@@H]1C(=O)N(C)[C@H](C(C)C)C(=O)OC[C@H](NC(=O)c1cnc3ccccc3n1)C(=O)N[C@H](C)C(=O)N2C`, the Potency is 0.0147 µM (active).

Turning to `O=C(O)C[C@H](O)C[C@H](O)C=Cc1c(C2CC2)nc2ccccc2c1-c1ccc(F)cc1`, the Potency was 1.47 µM (active).

As for `CC(C)N1[N]C(=C2C=c3cc(O)ccc3=N2)c2c(N)ncnc21`, the Potency is 5.22 µM (active).

`C[C@@H](Oc1ccc2[nH]nc(C=Cc3cnn(CCO)c3)c2c1)c1c(Cl)cncc1Cl`: the Potency is 18.5 µM (active).

Turning to `CC(C=CC(=O)NO)=C[C@@H](C)C(=O)c1ccc(N(C)C)cc1`, the Potency was 2.33 µM (active).

As to `COC(=O)C=CC(=O)OC`, the “activity change, negative = cytotoxic” value is -5.18%.

For `O=C(NC1CC1)c1cccc(-c2ccc3c(NC(=O)C4CC4)n[nH]c3c2)c1`, the Potency was 9.27 µM (active).

For the compound `Cc1ncc(-c2ccnc(Nc3ccc(S(C)(=O)=O)cc3)n2)n1C(C)C`, the Potency is 13.1 µM (active).

Consider `COc1cc(OC)c(C=CS(=O)(=O)Cc2ccc(OC)c(NCC(=O)O)c2)c(OC)c1`, for which the Potency was 0.165 µM (active).

In the case of `CC(=O)SCC(Cc1ccccc1)C(=O)NCC(=O)OCc1ccccc1` (stereo not given), the “activity change, negative = cytotoxic” value was 10.5%.

With `CN[C@@H]1C[C@H]2O[C@@](C)([C@H]1OC)n1c3ccccc3c3c4c(c5c6ccccc6n2c5c31)C(=O)N[C@H]4O`, the Potency is 1.47 µM (active).

As to `COC(=O)[C@@H]1[C@H]2C[C@@H]3c4[nH]c5ccccc5c4CCN3C[C@@H]2CC[C@@H]1O`, the “activity change, negative = cytotoxic” value is -9.91%.

As to `COc1ccc(C(C)=O)c(O)c1`, the “activity change, negative = cytotoxic” value was 3.68%.

For the compound `CCc1cnn2c(NCc3ccc[n+]([O-])c3)cc(N3CCCC[C@@H]3CCO)nc12`, the “activity change, negative = cytotoxic” value is -7.18%.

On to `C[C@H](NCc1ccc2c(c1)nc(NC(=O)c1ccc(-c3cn[nH]c3)s1)n2CCc1ccccc1)C(C)(C)C`, for which the Potency was 2.93 µM (active).

As to `O=C1NC(=O)C(=Cc2ccc3nccc(-c4ccncc4)c3c2)S1`, the Potency was 8.27 µM (active).

Regarding `CN(C)c1ccc(C(=O)NCCCCCCC(=O)NO)cc1`, the Potency was 3.29 µM (active).

Regarding `Oc1ccc(-c2ccc(-c3cc(Nc4cccc(CNC5CC5)c4)n[nH]3)cc2)c(O)c1`, the Potency is 6.57 µM (active).

In the case of `CC[C@@]1([C@@H]2O[C@@H]([C@H]3O[C@@](O)(CO)[C@H](C)C[C@H]3C)C[C@H]2C)CC[C@H]([C@]2(C)CC[C@]3(C[C@H](O)[C@@H](C)[C@@H]([C@@H](C)[C@@H](OC)[C@H](C)C(=O)O)O3)O2)O1`, the Potency was 3.23 µM (active).

In the case of `Cc1c2oc3c(C)ccc(C(=O)NC4C(=O)NC(C(C)C)C(=O)N5CCCC5C(=O)N(C)CC(=O)N(C)C(C(C)C)C(=O)OC4C)c3nc-2c(C(=O)NC2C(=O)NC(C(C)C)C(=O)N3CCCC3C(=O)N(C)CC(=O)N(C)C(C(C)C)C(=O)OC2C)c(N)c1=O` (stereo not given) (I: TVP[Sar][NMeV] / II: TVP[Sar][NMeV]; ester I:1-I:C, II:1-II:C; linker I:N-II:N via Actinocin(9to1); configuration not given here), the Potency was 0.0369 µM (active).

Take `COc1cccc2c1C(=O)c1c(O)c3c(c(O)c1C2=O)C[C@@](O)(C(C)=O)C[C@H]3O[C@H]1C[C@H](N)[C@H](O)[C@H](C)O1`: the Potency is 3.69 µM (active).

For `C=CCNC1=C2C[C@@H](C)C[C@H](OC)[C@@H](O)[C@@H](C)C=C(C)[C@H](OC(N)=O)[C@@H](OC)C=CC=C(C)C(=O)NC(=CC1=O)C2=O`, the Potency is 4.65 µM (active).

With `CC1(C)O[C@@H]2C[C@H]3[C@@H]4CCC5=CC(=O)C=C[C@]5(C)[C@@H]4[C@@H](O)C[C@]3(C)[C@]2(C(=O)CO)O1`, the “activity change, negative = cytotoxic” value was 21.8%.

Consider `C[C@H]1[C@@H](OC(=O)CCC(=O)O)O[C@@H]2O[C@@]3(C)CC[C@@H]4[C@H](C)CC[C@@H]1[C@@]24OO3`, for which the Potency was 23.3 µM (active).

With `C=CC(=O)Nc1ccc2ncnc(Nc3ccc(OCc4cccc(F)c4)c(Cl)c3)c2c1`, the Potency was 7.37 µM (active).

In the case of `CCS(=O)(=O)Nc1ccc2[nH]c(O)c(C(=Nc3ccc(CN4CCCCC4)cc3)c3ccccc3)c2c1`, the Potency was 16.5 µM (active).

On to `Cn1cnc(=N)c2[nH]cnc21`, for which the “activity change, negative = cytotoxic” value is -5.82%.

`CCOC(=O)N1CCN([N+]([O-])=NOc2ccc([N+](=O)[O-])cc2C#N)CC1`: the Potency was 2.33 µM (active).

Regarding `CC(C)C[C@H](NC(=O)[C@@H](NC(=O)c1cccc(-c2ccccc2)n1)[C@@H](C)O)B(O)O`, the Potency is 0.0369 µM (active).

Regarding `COc1cc([C@@H]2c3cc4c(cc3[C@@H](O[C@@H]3O[C@@H]5CO[C@@H](c6cccs6)O[C@@H]5[C@H](O)[C@@H]3O)[C@H]3COC(=O)[C@H]23)OCO4)cc(OC)c1O`, the Potency is 5.22 µM (active).

In the case of `COc1cccc2c1C(=O)c1c(O)c3c(c(O)c1C2=O)C[C@@](O)(C(=O)CO)C[C@H]3O[C@H]1C[C@H](N)[C@H](O)[C@H](C)O1`, the Potency is 3.69 µM (active).

As to `CCN(CC)CCNC(=O)c1c(C)[nH]c(C=C2C(=O)Nc3ccc(F)cc32)c1C`, the Potency is 17 µM (active).

As for `O=C1NCCc2[nH]c(-c3ccncc3)cc21`, the Potency is 4.14 µM (active).

Take `CCC(C(=O)O)C1CCC(C)C(C(C)C(O)C(C)C(=O)C(CC)C2OC3(C=CC(O)[C@@]4(CC[C@](C)(C5CC[C@@](O)(CC)C(C)O5)O4)O3)C(C)CC2C)O1` (stereo not given in full): the Potency is 3.29 µM (active).

In the case of `CCCCC(=O)O[C@]1(C(=O)CO)[C@@H](C)C[C@H]2[C@@H]3CCC4=CC(=O)C=C[C@]4(C)[C@@]3(F)[C@@H](O)C[C@@]21C`, the “activity change, negative = cytotoxic” value was 10.9%.

Regarding `Cc1nc(NC(=O)N2CCC[C@@H]2C(N)=O)sc1-c1ccnc(C(C)(C)C(F)(F)F)c1`, the “activity change, negative = cytotoxic” value is -23.1%.
